Experiment in all cases: DAPPL (digital affinity profiling via proximity ligation, sequencing); 10 mM Tris-HCl pH 7.5, 50 mM NaCl, 1 mM DTT, 4% glycerol, room temperature, 30 min; GST-TFs on glutathione beads, 16-mer random dsDNA library, 0.1% formaldehyde crosslink after washing; high values mean tight binding
Assay [1] addresses HSF1 (Homo sapiens, UniProt Q00613 1-529). Particulars: protein: recombinant; tags: N-terminal GST; chain copies: 3; dsDNA, one strand shown. A digest of the protocol: (§1)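 Human transcription factors carrying a GST fusion were produced in yeast, bound to glutathione beads, tagged with DNA barcodes and pooled together with a tag-only sample. Each pool was held with 200 nmole of a random double-stranded 16-mer DNA library in Tris/NaCl/DTT/glycerol buffer for 30 min at room temperature, then washed, crosslinked in 0.1% formaldehyde, proximity-ligated with BsaI/T4 ligase (1 h, 37 °C), PCR-amplified and sequenced on an Illumina NextSeq500. Binding signal is the read frequency of each hexamer for a given factor divided by its frequency in the tag-only sample.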

Assay [2] deals with T1, ELK1 (Homo sapiens, UniProt P19419 1-428).
T1 sequence: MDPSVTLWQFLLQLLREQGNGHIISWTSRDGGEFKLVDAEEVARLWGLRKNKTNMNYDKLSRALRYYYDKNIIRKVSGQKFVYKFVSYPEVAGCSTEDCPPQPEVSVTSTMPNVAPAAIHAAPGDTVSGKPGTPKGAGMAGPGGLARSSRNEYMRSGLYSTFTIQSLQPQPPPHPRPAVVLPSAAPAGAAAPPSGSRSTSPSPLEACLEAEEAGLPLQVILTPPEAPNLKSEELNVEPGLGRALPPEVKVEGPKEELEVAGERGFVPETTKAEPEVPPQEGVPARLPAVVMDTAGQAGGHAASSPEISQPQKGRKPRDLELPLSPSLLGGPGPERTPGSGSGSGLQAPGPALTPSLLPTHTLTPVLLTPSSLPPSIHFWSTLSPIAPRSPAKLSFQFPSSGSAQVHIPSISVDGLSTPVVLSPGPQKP
The conditions noted are these: protein: recombinant; tags: N-terminal GST; dsDNA, one strand shown. A digest of the protocol:
as §1

The target in assay [3] is T2, ERG (Homo sapiens, UniProt P11308 1-479).
T2 sequence: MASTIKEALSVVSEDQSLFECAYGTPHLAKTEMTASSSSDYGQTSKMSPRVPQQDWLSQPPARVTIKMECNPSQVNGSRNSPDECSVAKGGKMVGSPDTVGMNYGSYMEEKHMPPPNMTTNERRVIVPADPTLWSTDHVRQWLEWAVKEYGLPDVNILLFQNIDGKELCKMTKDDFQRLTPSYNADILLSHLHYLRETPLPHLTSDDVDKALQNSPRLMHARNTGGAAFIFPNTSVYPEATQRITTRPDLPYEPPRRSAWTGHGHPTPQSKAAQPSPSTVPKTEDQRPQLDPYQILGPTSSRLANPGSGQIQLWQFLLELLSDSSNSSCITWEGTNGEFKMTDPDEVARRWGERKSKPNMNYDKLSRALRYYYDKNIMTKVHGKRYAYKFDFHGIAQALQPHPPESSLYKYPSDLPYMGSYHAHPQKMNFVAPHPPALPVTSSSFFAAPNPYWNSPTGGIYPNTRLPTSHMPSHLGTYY
Particulars: protein: recombinant; tags: N-terminal GST; dsDNA, one strand shown. A digest of the protocol:
as §1

For assay [4], the target named is SPI1 (Homo sapiens, UniProt P17947 1-270). Particulars: protein: recombinant; tags: N-terminal GST; dsDNA, one strand shown. A digest of the protocol: as §1
For assay [5], the target named is T3, SPIC (Homo sapiens, UniProt Q8N5J4 1-248).
T3 sequence: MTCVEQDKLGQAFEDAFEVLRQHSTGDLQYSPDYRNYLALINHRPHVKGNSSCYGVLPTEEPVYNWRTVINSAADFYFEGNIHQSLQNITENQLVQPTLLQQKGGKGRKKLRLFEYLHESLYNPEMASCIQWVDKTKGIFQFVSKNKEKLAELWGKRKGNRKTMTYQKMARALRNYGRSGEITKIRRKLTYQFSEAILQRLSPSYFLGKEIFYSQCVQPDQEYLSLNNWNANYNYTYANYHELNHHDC
The conditions noted are these: protein: recombinant; tags: N-terminal GST; dsDNA, one strand shown. In a few lines:
as §1

The target in assay [6] is T4, ELK4 (Homo sapiens, UniProt P28324-2 1-405).
T4 sequence: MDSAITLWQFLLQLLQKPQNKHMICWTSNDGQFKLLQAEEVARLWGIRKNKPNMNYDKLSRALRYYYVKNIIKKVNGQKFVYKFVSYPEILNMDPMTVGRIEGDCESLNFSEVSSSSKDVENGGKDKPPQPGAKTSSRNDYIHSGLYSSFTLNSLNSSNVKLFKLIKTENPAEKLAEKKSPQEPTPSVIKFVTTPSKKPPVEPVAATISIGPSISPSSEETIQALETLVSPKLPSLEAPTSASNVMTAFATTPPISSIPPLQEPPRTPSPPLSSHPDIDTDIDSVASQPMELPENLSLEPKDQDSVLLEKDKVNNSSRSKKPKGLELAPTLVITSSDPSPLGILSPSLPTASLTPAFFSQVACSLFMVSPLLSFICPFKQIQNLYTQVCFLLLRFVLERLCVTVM
The conditions noted are these: protein: recombinant; tags: N-terminal GST; dsDNA, one strand shown. In a few lines: as §1

In assay [7] the target is T5, ETV2 (Homo sapiens, UniProt O00321 1-342).
T5 sequence: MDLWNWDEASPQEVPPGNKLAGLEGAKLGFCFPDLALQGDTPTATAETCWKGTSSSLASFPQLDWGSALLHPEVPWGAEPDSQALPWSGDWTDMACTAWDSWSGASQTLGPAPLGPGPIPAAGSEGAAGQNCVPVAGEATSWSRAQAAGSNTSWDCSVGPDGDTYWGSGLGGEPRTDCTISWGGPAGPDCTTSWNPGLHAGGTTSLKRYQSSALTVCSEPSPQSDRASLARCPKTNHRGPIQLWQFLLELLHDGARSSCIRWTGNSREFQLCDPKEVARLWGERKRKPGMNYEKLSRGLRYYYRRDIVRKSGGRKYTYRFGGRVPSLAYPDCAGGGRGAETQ
The conditions noted are these: protein: recombinant; tags: N-terminal GST; dsDNA, one strand shown. A digest of the protocol:
as §1

Assay [8] addresses CRX (Homo sapiens, UniProt O43186 1-299). The conditions noted are these: protein: recombinant; tags: N-terminal GST; dsDNA, one strand shown. In a few lines:
as §1

In assay [9] the target is T6, ERF (Homo sapiens, UniProt P50548 1-548).
T6 sequence: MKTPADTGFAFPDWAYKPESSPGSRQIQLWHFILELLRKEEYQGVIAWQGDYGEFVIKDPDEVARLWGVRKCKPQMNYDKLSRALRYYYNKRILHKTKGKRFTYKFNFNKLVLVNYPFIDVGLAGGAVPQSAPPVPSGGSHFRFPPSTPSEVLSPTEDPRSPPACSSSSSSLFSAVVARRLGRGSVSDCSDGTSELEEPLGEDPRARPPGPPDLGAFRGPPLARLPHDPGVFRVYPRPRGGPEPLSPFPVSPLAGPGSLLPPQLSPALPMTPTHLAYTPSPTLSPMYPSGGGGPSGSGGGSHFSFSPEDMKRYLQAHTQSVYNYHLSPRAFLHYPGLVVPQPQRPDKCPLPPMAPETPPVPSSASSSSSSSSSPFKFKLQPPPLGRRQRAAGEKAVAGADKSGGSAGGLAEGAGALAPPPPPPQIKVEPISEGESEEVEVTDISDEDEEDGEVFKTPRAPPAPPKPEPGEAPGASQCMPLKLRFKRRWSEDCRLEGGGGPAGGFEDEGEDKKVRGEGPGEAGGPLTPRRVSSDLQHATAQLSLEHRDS
The conditions noted are these: protein: recombinant; tags: N-terminal GST; dsDNA, one strand shown. A digest of the protocol: as §1

For assay [10], the target named is T7, ETV3L (Homo sapiens, UniProt Q6ZN32 1-361).
T7 sequence: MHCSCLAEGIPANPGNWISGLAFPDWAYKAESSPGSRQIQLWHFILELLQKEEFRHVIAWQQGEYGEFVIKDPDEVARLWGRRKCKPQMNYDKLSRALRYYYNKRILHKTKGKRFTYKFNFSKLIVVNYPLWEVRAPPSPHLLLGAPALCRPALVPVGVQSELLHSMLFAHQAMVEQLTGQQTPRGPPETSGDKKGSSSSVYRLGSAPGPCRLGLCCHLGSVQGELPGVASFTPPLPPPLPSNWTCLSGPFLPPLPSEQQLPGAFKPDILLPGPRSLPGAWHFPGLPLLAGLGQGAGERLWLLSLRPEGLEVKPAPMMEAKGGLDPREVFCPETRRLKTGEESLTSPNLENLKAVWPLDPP
Particulars: protein: recombinant; tags: N-terminal GST; dsDNA, one strand shown. A digest of the protocol: as §1

Assay [11] concerns the target T8, ELF5 (Homo sapiens, UniProt Q9UKW6-2 1-255).
T8 sequence: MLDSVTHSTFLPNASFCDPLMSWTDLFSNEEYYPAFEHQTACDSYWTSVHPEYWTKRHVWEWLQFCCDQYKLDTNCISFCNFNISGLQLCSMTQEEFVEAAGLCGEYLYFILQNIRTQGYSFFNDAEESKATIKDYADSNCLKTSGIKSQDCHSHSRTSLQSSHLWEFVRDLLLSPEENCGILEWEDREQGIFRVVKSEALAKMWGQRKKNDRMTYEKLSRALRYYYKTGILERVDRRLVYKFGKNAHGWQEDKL
Particulars: protein: recombinant; tags: N-terminal GST; dsDNA, one strand shown. In a few lines:
as §1

For assay [12], the target named is T9, ETV3 (Homo sapiens, UniProt P41162-2 1-143).
T9 sequence: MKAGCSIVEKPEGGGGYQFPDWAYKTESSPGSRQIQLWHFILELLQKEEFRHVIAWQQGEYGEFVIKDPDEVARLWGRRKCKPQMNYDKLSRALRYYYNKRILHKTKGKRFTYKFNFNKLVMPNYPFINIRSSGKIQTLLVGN
Particulars: protein: recombinant; tags: N-terminal GST; dsDNA, one strand shown. In a few lines:
as §1

The target in assay [13] is ETV6 (Homo sapiens, UniProt P41212 1-452). Particulars: protein: recombinant; tags: N-terminal GST; dsDNA, one strand shown. In a few lines:
as §1

Sequence of HSF1 (Q00613 whole entry, the tested form may be a part): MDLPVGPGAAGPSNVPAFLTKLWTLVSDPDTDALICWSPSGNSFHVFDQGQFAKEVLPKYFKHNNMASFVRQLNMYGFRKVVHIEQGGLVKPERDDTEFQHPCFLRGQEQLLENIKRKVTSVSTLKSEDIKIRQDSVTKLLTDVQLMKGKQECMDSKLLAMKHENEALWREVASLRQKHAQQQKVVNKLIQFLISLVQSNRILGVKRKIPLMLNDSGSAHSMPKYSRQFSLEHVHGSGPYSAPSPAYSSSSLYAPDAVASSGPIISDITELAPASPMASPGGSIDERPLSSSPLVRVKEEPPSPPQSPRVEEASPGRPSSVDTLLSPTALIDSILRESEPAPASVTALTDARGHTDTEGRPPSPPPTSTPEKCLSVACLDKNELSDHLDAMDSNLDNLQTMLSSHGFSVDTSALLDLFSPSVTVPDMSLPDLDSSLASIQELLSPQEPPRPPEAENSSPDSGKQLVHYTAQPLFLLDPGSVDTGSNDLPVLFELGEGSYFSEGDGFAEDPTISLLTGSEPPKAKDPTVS
Sequence of ETV6 (P41212 whole entry): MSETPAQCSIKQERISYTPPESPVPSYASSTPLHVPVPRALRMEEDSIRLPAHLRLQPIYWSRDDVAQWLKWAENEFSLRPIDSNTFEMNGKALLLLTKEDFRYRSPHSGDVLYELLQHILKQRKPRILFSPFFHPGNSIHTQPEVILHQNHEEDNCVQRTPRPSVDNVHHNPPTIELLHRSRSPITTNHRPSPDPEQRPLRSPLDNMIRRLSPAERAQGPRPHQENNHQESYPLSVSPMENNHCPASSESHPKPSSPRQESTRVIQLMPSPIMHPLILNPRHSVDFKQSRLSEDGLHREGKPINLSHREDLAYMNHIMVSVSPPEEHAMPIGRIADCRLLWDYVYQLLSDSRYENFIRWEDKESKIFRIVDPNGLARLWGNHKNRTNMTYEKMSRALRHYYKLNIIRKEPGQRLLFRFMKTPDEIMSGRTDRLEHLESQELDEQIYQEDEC
Sequence of CRX (O43186 whole entry): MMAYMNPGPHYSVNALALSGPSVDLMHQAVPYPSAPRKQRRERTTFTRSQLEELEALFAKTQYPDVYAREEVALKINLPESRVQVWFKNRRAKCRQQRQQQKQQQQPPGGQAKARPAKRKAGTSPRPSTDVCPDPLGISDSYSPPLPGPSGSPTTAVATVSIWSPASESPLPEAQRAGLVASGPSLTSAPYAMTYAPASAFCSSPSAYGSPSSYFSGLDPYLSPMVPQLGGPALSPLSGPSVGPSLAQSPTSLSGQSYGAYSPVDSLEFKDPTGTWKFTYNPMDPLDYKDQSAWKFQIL

Regarding ATCGAG, the binding signal in assay [1] was 1.49 fold enrichment (6-mer frequency, TF over GST control).
Still for that read-out and setting: the figure for ACAGAA is 1.27 fold enrichment (6-mer frequency, TF over GST control); for GAAGGT it is 1.14 fold enrichment (6-mer frequency, TF over GST control).
With AGTATA, the binding signal in assay [2] is 1.05 fold enrichment (6-mer frequency, TF over GST control); in assay [3], 1 fold enrichment (6-mer frequency, TF over GST control); in assay [4], 1.04 fold enrichment (6-mer frequency, TF over GST control); in assay [1], 1.01 fold enrichment (6-mer frequency, TF over GST control); in [5], 1.07 fold enrichment (6-mer frequency, TF over GST control); in [6] it was 1.03 fold enrichment (6-mer frequency, TF over GST control). For the same sequence, the binding signal in assay [7] is 1.06 fold enrichment (6-mer frequency, TF over GST control); in [8] it was 1.07 fold enrichment (6-mer frequency, TF over GST control); in assay [9], 1.01 fold enrichment (6-mer frequency, TF over GST control); in assay [10], 1.02 fold enrichment (6-mer frequency, TF over GST control); in [11] it was 1.03 fold enrichment (6-mer frequency, TF over GST control); in assay [12], 1 fold enrichment (6-mer frequency, TF over GST control). Moreover, the binding signal in [13] is 1.06 fold enrichment (6-mer frequency, TF over GST control).

Source of the values: article PMC7862700, “An all-to-all approach to the identification of sequence-specific readers for epigenetic DNA modifications on cytosine”.
